This is part of a sample that, as a whole, favours compounds with a hit. Of some 83,000 tested, about 20% had one in any assay.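 Values shown are percent growth following 48 h exposure of cells in 96-well plates to a single concentration of compound; below 10 was considered active.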 A number with no mark means an inactive call. Calls of active or inactive are those of the source.

The test relates to HT29 colon. The experiment in a line: NCI-60 one-dose screen, 48 h (100 = growth as untreated, 0 = no growth, -100 = all killed). As to conditions: 10 µM unless noted. As for the experimental part:
Growth inhibition of the HT29 human tumor cell line is measured as a screen for anti-cancer activity. Cells are grown in 96 well plates and exposed to the test compound for 48 hours. Compounds are tested at a single concentration, which is 10^-5 M for most compounds. The reported endpoint is percent growth (GI% or GIPRCNT), where numbers from 0 - 100% represent growth inhibition, and numbers from -100% - 0 represent cell death. For example, a value of 40 represents 60% growth inhibition. A value of 0 means no net growth occurred over the course of the experiment. A value of -40 indicates 40% of cells at the beginning of the experiment died by the end of the experiment. A value of -100 means all cells are dead at the end of the experiment.
NCI-60 Human Tumor Cell Lines Screen was performed using the standard one-dose NCI protocol, which is described in more detail at https://dtp.cancer.gov/discovery_development/nci-60/default.htm.
Compounds with GIPRCNT values below 10 were considered active. Activity score was based on GIPRCNT using the following formula: […]
Score is 0 for GIPRCNT values of 100 or above, 50 for GIPRCNT values of 0, and 100 for GIPRCNT values of -100.
In the case of `CO[C@H](C(=O)[C@@H](O)[C@@H](C)O)[C@@H]1Cc2cc3cc(O[C@H]4C[C@@H](O[C@H]5C[C@@H](O)[C@H](O)C(C)O5)[C@H](O)C(C)O4)c(C)c(O)c3c(O)c2C(=O)[C@H]1O[C@H]1C[C@@H](O[C@H]2C[C@@H](O[C@H]3C[C@@H](OC)[C@H](O)C(C)O3)[C@@H](O)C(C)O2)C(O)(O)C(C)O1` (stereo not given in full), the growth is -0.578% (active). As for `O=c1nc(Nc2nc3ccccc3s2)[nH]c(=O)c2ccccc12`, the growth was 108%. The result for `CC1(C)OC(=O)C(=Cc2cccc(Br)c2)C(=O)O1` reads 92.9%; that for `COc1ccc(-c2ccc(-c3ccc(C(=N)N)cn3)s2)cc1`, 16.1%; that for `O=C(CSc1nnc2sc(Nc3cccc(Cl)c3)nn12)c1ccc(F)cc1`, 90.5%. The result for `COC(=O)c1nc(-c2ccccc2)oc1S(=O)(=O)N1CCC(C(N)=O)CC1` reads 32.9%; that for `CCCCCCC(=O)Nc1ncc(Cc2ccc(C)cc2)s1`, 15.4%. As to `COc1ccc(/C(C)=C(\c2ccc(OCCN3CCCCCC3)cc2)c2ccc(OC(=O)c3ccccc3)cc2)cc1`, the growth was -3.62% (active). In the case of `COc1cc2c(c(OC)c1OC)C(=O)N[C@@H]1[C@@H](O)[C@@H](O)[C@H](O)C[C@@H]21` it was 107%; in that of `CN(C)c1ccc(/C=C/C(=O)c2ccccc2)cc1`, 62.5%.

`C[C@@H]1CC[C@@]2(OC1)O[C@H]1C[C@H]3[C@@H]4CC=C5C[C@@H](O[C@@H]6O[C@H](CO)[C@@H](O[C@@H]7O[C@@H](CO)[C@H](O)[C@H]7O)[C@H](O)[C@H]6O[C@@H]6O[C@@H](C)[C@H](O)[C@@H](O)[C@H]6O)CC[C@]5(C)[C@H]4CC[C@]3(C)[C@H]1[C@@H]2C`: the growth is -61.2% (active). For `O=C1NC(=C(Cl)Cl)/C(=N/S(=O)(=O)N2CCCCC2)N1`, the growth was -75.8% (active). On to `CC(C)CCC[C@@H](C)C1CCC2C3CCC4=C/C(=N/OCCN(C)C)CC[C@]4(C)C3CC[C@@]21C` (stereo not given in full), for which the growth was 78.7%. `COc1ccc(C2CC(c3ccc4c(c3)OCO4)=Nc3c(N)ncnc3N2)cc1` (stereo not given): the growth was 106%. The result for `C=CCn1c(SCC(=O)Nc2ccc(C(=O)/C=C/c3ccc(OC)cc3)cc2)nnc1-c1ccccc1` reads 85.3%; that for `CCCCCCOC(=O)CC1=C(C)/C(=C/c2[nH]c(-c3ccc[nH]3)cc2OC)N=C1C`, 1.26% (active); that for `NC(=O)c1ccc(NC(=O)c2oc3ccccc3c2-c2cnn(-c3ccccc3)c2)cc1`, 2.07% [50 µM] (active). In the case of `Cc1cc(N2CCN(C)CC2)nc(NCc2cc(Nc3ccnc4cc(Cl)ccc34)ccc2F)n1`, the growth is -56.1% (active). For the molecule `Cc1c2cnccc2c(C)c2c1c1cc(C3OCCCO3)ccc1n2C`, the growth was 1.09% (active). In the case of `CCc1ccc(CCC(=O)Nc2ncc(Cc3ccc(Cl)cc3)s2)o1` it was 8.1% (active); in that of `O=C(CCCCCCN1CC(=O)N2[C@@H](C3CCCCC3)c3[nH]c4ccccc4c3C[C@H]2C1=O)NO`, 58.9%; in that of `N#Cc1c(Nc2ccc(F)cc2)n[nH]c1-c1cccs1`, 114%. The result for `CN1CCN(C(=O)c2cc(-c3ccc4ncnc(N5CCc6cc(F)c(Cl)cc65)c4c3)cnc2N)CC1` reads 13.6%. In the case of `O=C(/C=C/c1ccc(Br)cc1)c1ccc(-n2cc(CN3CCN(c4cc5c(cc4F)c(=O)c(C(=O)O)cn5C4CC4)CC3)nn2)cc1` it was 91.7%. Consider `O=C(N/N=C/c1ccc([N+](=O)[O-])cc1)c1ccc2nc(-c3ccc(Cl)cc3)[nH]c2c1`, for which the growth is 8.25% (active). On to `CN1CCN(CCCOC(=O)c2c3c(n4ccccc24)C(=O)c2ncccc2C3=O)CC1`, for which the growth is -32.3% (active). Regarding `C=C(CN1CC=CCC1)[C@@H]1CC[C@]2(CO)CC[C@]3(C)[C@H](CC[C@@H]4[C@@]5(C)CC[C@H](O)C(C)(C)[C@@H]5CC[C@]43C)[C@@H]12`, the growth was 55.3%. Turning to `CCN(CC)CCNC(=O)c1ccc(-c2nc3ccc4[nH]ncc4c3c3c2CCCC3)cc1`, the growth was 68.3%. In the case of `COCC[C@H]1CCC/C=C/[C@@H]2C[C@H](O)C[C@H]2[C@H](O)/C=C/C(=O)O1` it was -13.8% (active); in that of `COc1ccc2c(c1)c(-c1cc(-c3cn(C)c4ccc(OC)cc34)on1)cn2C`, 97.3%; in that of `COc1ncc2cc1NS(=O)(=O)c1cccc(c1)C(=O)NCC1=CC=C(S1)c1ncnc3c1SC2=C3C`, 4.55% (active).

On to `CN(C)Cc1ccc(C(=O)Nc2ccc3ncnc(Nc4ccc(Oc5cccc(F)c5)c(Cl)c4)c3c2)cc1`, for which the growth was -35.4% (active). In the case of `CC1(C)C2CC=C(/C=N/NC(=O)C3CCC(=O)N3)C1C2` (stereo not given), the growth was 106%. Regarding `O=C(N/N=C/c1ccc(Cl)cc1Cl)c1ccc2nc(-c3ccc(Cl)cc3)[nH]c2c1`, the growth is 1.67% (active). In the case of `Cn1cc(-c2csc(-c3cn(C)c4ccc(Br)cc34)n2)c2cnccc21` it was -76.2% (active). The result for `CN1CCN(Cc2ccc(NC(=O)c3cncc(C#Cc4cnn5ccccc45)c3)cc2C(F)(F)F)CC1` reads 4.53% (active). `COC(=O)C1=C(C)NC(C)=C(C(=O)OCC(C)C)C1c1ccccc1[N+](=O)[O-]` (stereo not given): the growth is 87.3%. Consider `COc1cc(Nc2ncccc2NC(=O)c2cn(Cc3cccc(Oc4ccccc4)c3)nn2)cc(OC)c1`, for which the growth is 88.8%.

For `Cc1nn(-c2ccccc2)c(N2CCCCC2)c1/C=N/NC(=O)Cn1c(=O)sc2ccccc21`, the growth is 57.3%. `NNC(=S)N/N=C/c1ccccn1`: the growth was 36%.
